From PubChem BioAssay AID1159580 (chemical genetic matrix, 2015)
Values joined by “and” are separate entries in the source; they are usually repeats but may differ in a detail not shown here. Equal entries are not always repeated. Among all 5,500 compounds or so, about 2,000 (36%) were called active. About 18% were inconclusive and are not listed. Rule as the data show it: active = normalized growth mostly below about 0.91 (no sharp cut-off); inconclusive = no clear call, values can overlap the other calls; inactive = mostly above about 0.92. The list shows a part of the results.

Assay: chemical genetic growth profiling, strain panel (AID 1159580);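 also: tested at 20 µM; growth read once vehicle control cultures reached saturation at 30 °C; 1 = growth at the plate median or of vehicle wells; lower values mean less growth of the strain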
Settings: S. cerevisiae deletion strains, growth OD

Measured: normalized growth

COc1ccc(CCN2CCC(Nc3nc4ccccc4n3Cc3ccc(F)cc3)CC2)cc1
active: locus YAL021C, strain ccr4, hits give low values 0.721 | locus YAL026C, strain drs2, hits give low values 0.783 | locus YBR021W, strain FUR4, hits give low values 0.821 | locus YDR069C, strain doa4, hits give low values 0.874 | locus YDR137W, strain rgp1, hits give low values 1.18 [resistant] | locus YDR388W, hits give low values 0.687 | locus YEL037C, strain rad23, hits give low values 0.867 | locus YER016W, strain bim1, hits give low values 0.911 | locus YER155C, strain BEM2 (second series), hits give low values 0.822 | locus YFR010W, strain ubp6, hits give low values 0.838 | locus YGL253W, strain hxk2, hits give low values 0.904 | locus YGR135W, strain pre9, hits give low values 0.877 | locus YIL073C, strain SPO22, hits give low values 1.74 [resistant] | locus YJL092W, strain hpr5, hits give low values 0.917
inactive: locus YAL030W, strain snc1, hits give low values 0.988 | locus YBL061C, strain skt5, hits give low values 0.969 | locus YBR009C, strain hhf1, hits give low values 0.936 | locus YBR023C, strain chs3, hits give low values 0.959 | locus YBR171W, strain sec66, hits give low values 0.992 | locus YBR229C, strain ROT2, hits give low values 0.972 | locus YBR231C, strain swc5, hits give low values 0.981 | locus YBR279W, strain paf1, hits give low values 0.954 | locus YCL011C, strain gbp2, hits give low values 0.935 | locus YCL016C, strain dcc1, hits give low values 0.919 | locus YCL029C, strain bik1, hits give low values 0.983 | locus YCL061C, strain MRC1, hits give low values 0.96 | locus YCL069W, strain vba3, hits give low values 0.953 | locus YCR088W, strain abp1, hits give low values 0.924 | locus YDL005C, strain med2, hits give low values 0.967 | locus YDL035C, strain GPR1, hits give low values 0.972 | locus YDL040C, strain nat1, hits give low values 0.985 | locus YDL074C, strain BRE1, hits give low values 0.935 | locus YDL101C, strain DUN1, hits give low values 0.984 | locus YDL134C, strain PPH21, hits give low values 0.983 | locus YDL185W, strain tfp1, hits give low values 0.984 | locus YDL192W, strain arf1, hits give low values 0.986 | locus YDR001C, strain nth1, hits give low values 0.972 | locus YDR101C, strain arx1, hits give low values 0.992 | locus YDR150W, strain NUM1, hits give low values 1 | locus YDR159W, strain sac3, hits give low values 0.986 | locus YDR162C, strain NBP2, hits give low values 0.986 | locus YDR195W, strain ref2 0.971 | locus YDR297W, strain sur2, hits give low values 0.999 | locus YDR318W, strain mcm21, hits give low values 0.984 | locus YDR334W, strain swr1, hits give low values 0.979 | locus YDR335W, strain msn5, hits give low values 0.959 | locus YDR392W, strain spt3, hits give low values 0.742 | locus YDR502C, strain sam2, hits give low values 0.977 | locus YEL003W, strain gim4, hits give low values 0.96 | locus YEL061C, strain CIN8 (second series), hits give low values 0.981 | locus YEL061C, strain CIN8, hits give low values 0.993 | locus YER015W, strain faa2, hits give low values 0.93 | locus YER110C, hits give low values 0.992 | locus YER111C, strain swi4, hits give low values 0.962 | locus YER155C, strain BEM2, hits give low values 0.991 | locus YER167W, strain BCK2, hits give low values 0.973 | locus YGL078C, strain dbp3, hits give low values 0.985 | locus YGL086W, strain mad1, hits give low values 1.02 | locus YGL167C, strain pmr1, hits give low values 1 | locus YGL173C, strain kem1, hits give low values 0.982 | locus YGL227W, strain vid30, hits give low values 0.981 | locus YGL240W, strain doc1, hits give low values 0.978 | locus YGL248W, strain PDE1, hits give low values 0.985 | locus YGR229C, strain SMI1, hits give low values 0.971 | locus YGR252W, strain gcn5, hits give low values 0.9 | locus YHR013C, strain ard1, hits give low values 0.857 | locus YHR027C, strain rpn1, hits give low values 0.954 | locus YHR030C, strain SLT2, hits give low values 0.997 and 0.996 | locus YHR079C, strain IRE1 (second series), hits give low values 0.984 | locus YHR079C, strain IRE1, hits give low values 0.972 | locus YHR094C, strain hxt1, hits give low values 0.986 | locus YHR129C, strain ARP1, hits give low values 0.988 | locus YHR142W, strain chs7, hits give low values 0.888 | locus YHR200W, strain rpn10, hits give low values 0.994 | locus YIL066C, strain RNR3, hits give low values 0.974 | locus YIL125W, strain kgd1, hits give low values 0.993 | locus YIR030C, strain dcg1, hits give low values 0.99 | locus YJL095W, strain BCK1 (second series), hits give low values 0.991 | locus YJL095W, strain BCK1, hits give low values 0.923 and 0.988 | locus YJL115W, strain asf1, hits give low values 0.976 | locus YJL129C, strain trk1, hits give low values 0.972 | locus YJL134W, strain LCB3, hits give low values 0.998 | locus YJL154C, strain vps35, hits give low values 0.962 | locus YJL164C, strain tpk1, hits give low values 0.957 | locus YJL166W, strain qcr8, hits give low values 0.974 | locus YJL168C, strain set2, hits give low values 0.994 | locus YJL187C, strain SWE1 (second series), hits give low values 0.976 | locus YJL187C, strain SWE1, hits give low values 0.982 | locus YJR043C, strain POL32, hits give low values 0.998
